Laboratory results: PubChem BioAssay (EPA / NIEHS)
Values joined by “and” are separate entries in the source; they are usually repeats but may differ in a detail not shown here. Equal entries are not always repeated. Results filed as inconclusive are left out. A structure can be active in one record and inactive in another. Active and inactive are the calls of the source. The calls were made as follows, unless noted: active = hit-call score of the fitted dose curve at least 0.9, where 1 is the maximum; inactive = score below 0.9.

Tests used:
[1] = BSK_LPS_PGE2: BioMAP Diversity Plus: LPS Assay for Prostaglandin E2 (PGE2) Biomarker Activity (AID 2283082); details: primary human HUVEC with PBMC; actives raise or lower the signal;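 as to AC50: secreted prostaglandin E2 measured by ELISA in LPS-stimulated co-culture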
Method in brief: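 ELISA read-out of PGE2 from human umbilical vein endothelial cells co-cultured with peripheral blood mononuclear cells under LPS, 24 h post-dose. Gain or loss of signal scored relative to DMSO baseline.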

[2] = read-out: Macrophage colony-stimulating factor (MCSF), CSF1 (gene 1435); experiment: BSK_LPS_MCSF: BioMAP Diversity Plus: LPS Assay for Macrophage colony-stimulating factor (MCSF) Biomarker Activity (AID 2283083); details: primary human HUVEC with PBMC; actives raise or lower the signal
Method in brief: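 HUVEC + PBMC co-culture (human primary), 24 h post-dose; M-CSF by ELISA; gain/loss of signal fitted bidirectionally vs DMSO baseline.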

[3] = read-out: Tissue Factor, F3 (gene 2152); experiment: BSK_LPS_TissueFactor: BioMAP Diversity Plus: LPS Assay for Tissue Factor Biomarker Activity (AID 2283084); details: primary human HUVEC with PBMC; actives raise or lower the signal
Method in brief: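 HUVEC/PBMC co-culture, LPS-activated; CD142 ELISA read 24 h post-dose; bidirectional curve fit vs DMSO negative control.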

[4] = read-out: Tumor necrosis factor (Homo sapiens) (UniProt P01375); experiment: BSK_LPS_TNFa: BioMAP Diversity Plus: LPS Assay for Tumour Necrosis Factor alpha (TNFa) Biomarker Activity (AID 2283085); details: primary human HUVEC with PBMC; actives raise or lower the signal;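 as to AC50: TNFa protein level quantified by ELISA in the co-culture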
Method in brief: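 HUVEC/PBMC co-culture, LPS-stimulated; 24 h post-dose; TNFa by ELISA; gain or loss of signal fitted bidirectionally vs DMSO baseline.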

[5] = read-out: Vascular cell adhesion molecule 1 (VCAM1), VCAM1 (gene 7412); experiment: BSK_LPS_VCAM1: BioMAP Diversity Plus: LPS Assay for Vascular cell adhesion molecule 1 (VCAM1) Biomarker Activity (AID 2283086); details: primary human HUVEC with PBMC; actives raise or lower the signal
Method in brief: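 ELISA read-out of VCAM-1 at 24 h post-dosing in an LPS-driven HUVEC/PBMC primary human co-culture; gain or loss of signal fitted bidirectionally against DMSO baseline. Cytotoxicity tracked in parallel cultures by SRB total-protein staining.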

CD38, CD38 (gene 952) = experiment: BSK_SAg_CD38: BioMAP Diversity Plus: SAg Assay for CD38 Biomarker Activity (AID 2283087); details: primary human HUVEC with PBMC; actives raise or lower the signal
Method in brief: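 Measures CD38 on a human endothelial/PBMC co-culture driven by SEB and TSST-1, 24 h after compound exposure, using ELISA with fluorescence detection; DMSO defines baseline for bidirectional curve fitting.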

CD40, CD40 (gene 958) = experiment: BSK_SAg_CD40: BioMAP Diversity Plus: SAg Assay for CD40 Biomarker Activity (AID 2283088); details: primary human HUVEC with PBMC; actives raise or lower the signal
Method in brief: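 HUVEC/PBMC co-culture, 24 h post-dose; CD40 by ELISA, fluorescence intensity; bidirectional fit vs DMSO negative control.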

CD69, CD69 (gene 969) = experiment: BSK_SAg_CD69: BioMAP Diversity Plus: SAg Assay for CD69 Biomarker Activity (AID 2283089); details: primary human HUVEC with PBMC; actives raise or lower the signal;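 as to AC50: cell surface CD69 protein quantified by ELISA with fluorescence detection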
Method in brief: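 ELISA, fluorescence read-out: CD69 on human umbilical vein endothelial cell + PBMC co-culture, 24 h post-dosing. Gain or loss of signal fitted bidirectionally against DMSO baseline.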

[6] = read-out: Monocyte Chemoattractant Protein-1 (MCP1), CCL2 (gene 6347); experiment: BSK_SAg_MCP1: BioMAP Diversity Plus: SAg Assay for Monocyte Chemoattractant Protein-1 (MCP1) Biomarker Activity (AID 2283090); details: primary human HUVEC with PBMC; actives raise or lower the signal
Method in brief: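 Values derive from bidirectional fitting of ELISA-measured MCP1 against DMSO controls. Readings were taken 24 h after dosing human vascular endothelial cells co-cultured with peripheral blood mononuclear cells under superantigen stimulation.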

[7] = read-out: E-selectin (Homo sapiens) (UniProt P16581); experiment: BSK_SAg_Eselectin: BioMAP Diversity Plus: SAg Assay for Eselectin Biomarker Activity (AID 2283091); details: primary human HUVEC with PBMC; actives raise or lower the signal
Method in brief: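 E-selectin ELISA readout at 24 h post-dosing in human umbilical vein endothelial cell/PBMC co-culture; gain or loss of signal fitted relative to DMSO baseline.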

[8] = read-out: Monokine induced gamma interferon (MIG), CXCL9 (gene 4283); experiment: BSK_SAg_MIG: BioMAP Diversity Plus: SAg Assay for Monokine induced gamma interferon (MIG) Biomarker Activity (AID 2283092); details: primary human HUVEC with PBMC; actives raise or lower the signal
Method in brief: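 ELISA readout of MIG/CXCL9; primary human umbilical vein endothelial cells co-cultured with peripheral blood mononuclear cells; 24 h post-dose; gain/loss fit vs DMSO baseline.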

[9] = BSK_SAg_PBMCCytotoxicity: PBMC Cytotoxicity Assessment in the BioMAP Diversity Plus: SAg Assay (AID 2283093); details: primary human HUVEC with PBMC;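 also: PBMC viability measured as Alamar Blue reduction fluorescence at 546/580 nm; fitted both ways against DMSO so a hit may be loss or gain of signal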;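 as to AC50: PBMC superantigen activated with SEB plus TSST-1 one hour after compound addition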
Method in brief: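 Alamar Blue reduction (6 h, ex/em 546/580 nm) read after 90 h culture of PBMC pre-dosed 1 h then stimulated with SEB plus TSST-1, 20 ng/mL each. Gain or loss of signal fitted relative to DMSO.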

[10] = read-out: Interleukin-8 (IL8), CXCL8 (gene 3576); experiment: BSK_SAg_IL8: BioMAP Diversity Plus: SAg Assay for Interleukin-8 (IL8) Biomarker Activity (AID 2283094); details: primary human HUVEC with PBMC; actives raise or lower the signal
Method in brief: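 HUVEC/PBMC co-culture, 24 h post-dose; IL-8 by ELISA. Gain or loss of signal fitted bidirectionally vs DMSO baseline.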

[11] = BSK_SAg_Proliferation: Cell Proliferation Assessment in the BioMAP Diversity Plus: SAg Assay (AID 2283095); details: primary human HUVEC with PBMC;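 also: relative cell number as total protein by SRB absorbance in sub-confluent culture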
Method in brief: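 HUVEC/PBMC co-culture, 96-well. TCA-fixed (10%), 0.1% SRB stain, A560 at 96 h. Protein content used as viability readout; bidirectional fitting vs DMSO control.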

[12] = BSK_SAg_SRB: Viability Assessment in the BioMAP Diversity Plus: SAg Assay (AID 2283096); details: primary human HUVEC with PBMC;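 also: cells read one day after compound addition; hits may be either gain or loss of signal compared with DMSO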
Method in brief: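 SRB absorbance at 560 nm served as the viability read-out. Cells (HUVEC plus peripheral blood mononuclear cells) were TCA-fixed and stained 24 h post-dosing; activity fitted in both directions against DMSO controls.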

[13] = molecular target: human CYP19A1, CYP19A1 (gene 1588) (UniProt P11511); experiment: NVS_ADME_hCYP19A1: NovaScreen (NVS) CYP450-related Enzyme Activity (ADME) Assay for human CYP19A1 (AID 2283098; active = hit-call score of the fitted dose curve at least 0.9, where 1 is the maximum;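 as to AC50: potency for inhibitors seen as loss of fluorescent enzyme signal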)
Sequence of human CYP19A1, CYP19A1 (gene 1588) (P11511 whole entry, looked up): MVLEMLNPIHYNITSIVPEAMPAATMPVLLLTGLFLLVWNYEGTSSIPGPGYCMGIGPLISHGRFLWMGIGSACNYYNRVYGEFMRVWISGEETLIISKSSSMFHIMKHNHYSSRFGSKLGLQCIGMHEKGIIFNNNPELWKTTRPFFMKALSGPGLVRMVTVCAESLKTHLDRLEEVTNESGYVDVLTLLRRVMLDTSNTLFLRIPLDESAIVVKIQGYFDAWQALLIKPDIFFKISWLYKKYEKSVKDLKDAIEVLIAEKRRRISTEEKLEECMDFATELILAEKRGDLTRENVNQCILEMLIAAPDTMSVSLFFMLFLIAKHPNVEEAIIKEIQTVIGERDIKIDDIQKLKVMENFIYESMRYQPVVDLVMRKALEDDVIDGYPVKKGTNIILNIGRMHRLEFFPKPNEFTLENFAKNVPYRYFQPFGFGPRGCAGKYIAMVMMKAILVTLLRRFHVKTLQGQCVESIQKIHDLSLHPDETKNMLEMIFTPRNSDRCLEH
Method in brief: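 Primary testing was in duplicate at a single 10 uM concentration, with actives followed up in concentration-response series. Fluorescence read-out of recombinant enzyme activity at 0.5 h, cell-free. Acetonitrile was the negative-control baseline.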

[14] = molecular target: human CYP1A1, CYP1A1 (gene 1543) (UniProt P04798); experiment: NVS_ADME_hCYP1A1: NovaScreen (NVS) CYP450-related Enzyme Activity (ADME) Assay for human CYP1A1 (AID 2283100; active = hit-call score of the fitted dose curve at least 0.9, where 1 is the maximum)
Sequence of human CYP1A1, CYP1A1 (gene 1543) (P04798 whole entry, looked up): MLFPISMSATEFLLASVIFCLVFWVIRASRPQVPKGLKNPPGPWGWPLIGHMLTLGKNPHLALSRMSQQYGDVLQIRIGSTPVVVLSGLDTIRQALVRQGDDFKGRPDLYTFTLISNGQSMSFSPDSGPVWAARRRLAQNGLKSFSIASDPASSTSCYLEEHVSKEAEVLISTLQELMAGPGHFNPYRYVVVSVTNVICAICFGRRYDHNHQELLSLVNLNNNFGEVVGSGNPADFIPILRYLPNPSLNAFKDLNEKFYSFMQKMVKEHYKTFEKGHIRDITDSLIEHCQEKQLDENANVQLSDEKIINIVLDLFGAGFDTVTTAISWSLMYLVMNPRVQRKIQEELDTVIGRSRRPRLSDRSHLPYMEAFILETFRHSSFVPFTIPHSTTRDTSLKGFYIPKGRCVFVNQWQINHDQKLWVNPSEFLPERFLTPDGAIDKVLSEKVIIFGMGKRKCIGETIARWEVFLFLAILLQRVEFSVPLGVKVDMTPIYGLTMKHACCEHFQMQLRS
Method in brief: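 Read-out: fluorescence intensity from enzymatic turnover of substrate by recombinant CYP1A1, loss of signal indicating inhibition. Incubation 1 h post-dose. Primary single-point 10 uM in duplicate; actives rerun singly with top concentration 20 uM.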

[15] = molecular target: human CYP1A2, CYP1A2 (gene 1544) (UniProt P05177); experiment: NVS_ADME_hCYP1A2: NovaScreen (NVS) CYP450-related Enzyme Activity (ADME) Assay for human CYP1A2 (AID 2283102; active = hit-call score of the fitted dose curve at least 0.9, where 1 is the maximum;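 also: potency for inhibition since loss of fluorescence marks reduced CYP1A2 activity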)
Sequence of human CYP1A2, CYP1A2 (gene 1544) (P05177 whole entry, looked up): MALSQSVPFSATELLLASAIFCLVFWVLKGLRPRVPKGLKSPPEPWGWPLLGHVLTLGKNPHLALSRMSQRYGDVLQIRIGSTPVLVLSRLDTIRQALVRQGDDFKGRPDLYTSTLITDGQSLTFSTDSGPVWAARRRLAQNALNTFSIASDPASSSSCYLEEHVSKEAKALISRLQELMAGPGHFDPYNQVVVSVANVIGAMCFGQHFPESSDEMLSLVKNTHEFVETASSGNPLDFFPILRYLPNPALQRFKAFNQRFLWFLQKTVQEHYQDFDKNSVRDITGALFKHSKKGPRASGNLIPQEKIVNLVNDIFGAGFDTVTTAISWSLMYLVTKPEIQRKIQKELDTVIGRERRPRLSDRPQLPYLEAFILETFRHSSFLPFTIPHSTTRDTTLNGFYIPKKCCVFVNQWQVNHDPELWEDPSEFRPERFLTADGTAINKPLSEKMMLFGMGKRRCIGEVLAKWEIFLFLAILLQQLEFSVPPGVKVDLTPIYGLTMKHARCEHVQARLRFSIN
Method in brief: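 Fluorescence-intensity enzyme activity read-out, taken 0.5 h post-dosing, using insect-cell-derived recombinant CYP1A2 and specific fluorescent substrate. Acetonitrile served as negative control/baseline. Single-concentration duplicate screen at 10 uM, then concentration-response follow-up.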

[16] = molecular target: human CYP2A6, CYP2A6 (gene 1548) (UniProt P11509); experiment: NVS_ADME_hCYP2A6: NovaScreen (NVS) CYP450-related Enzyme Activity (ADME) Assay for human CYP2A6 (AID 2283099; active = hit-call score of the fitted dose curve at least 0.9, where 1 is the maximum)
Sequence of human CYP2A6, CYP2A6 (gene 1548) (P11509 whole entry, looked up): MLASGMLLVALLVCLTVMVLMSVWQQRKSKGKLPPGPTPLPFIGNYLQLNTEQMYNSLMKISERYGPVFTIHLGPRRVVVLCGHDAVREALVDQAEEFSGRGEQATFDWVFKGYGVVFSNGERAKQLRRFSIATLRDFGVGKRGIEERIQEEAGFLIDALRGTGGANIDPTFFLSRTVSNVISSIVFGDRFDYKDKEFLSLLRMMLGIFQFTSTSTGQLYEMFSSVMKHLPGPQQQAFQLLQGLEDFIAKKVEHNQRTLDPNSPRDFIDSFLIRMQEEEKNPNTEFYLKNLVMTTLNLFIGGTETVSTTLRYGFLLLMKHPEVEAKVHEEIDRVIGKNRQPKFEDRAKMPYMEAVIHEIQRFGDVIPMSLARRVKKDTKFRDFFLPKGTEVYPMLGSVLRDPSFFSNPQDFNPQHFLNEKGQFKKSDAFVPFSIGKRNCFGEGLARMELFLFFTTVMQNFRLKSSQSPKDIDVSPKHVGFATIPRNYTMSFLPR
Method in brief: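 Insect-cell-expressed human CYP2A6 enzyme activity measured by fluorescence intensity 0.5 hour post-dosing. Compounds screened at 10 uM in duplicate, then hits tested singly in concentration series (max 20 uM); acetonitrile baseline.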

[17] = molecular target: human CYP2B6, CYP2B6 (gene 1555) (UniProt P20813); experiment: NVS_ADME_hCYP2B6: NovaScreen (NVS) CYP450-related Enzyme Activity (ADME) Assay for human CYP2B6 (AID 2283101; active = hit-call score of the fitted dose curve at least 0.9, where 1 is the maximum)
Sequence of human CYP2B6, CYP2B6 (gene 1555) (P20813 whole entry, looked up): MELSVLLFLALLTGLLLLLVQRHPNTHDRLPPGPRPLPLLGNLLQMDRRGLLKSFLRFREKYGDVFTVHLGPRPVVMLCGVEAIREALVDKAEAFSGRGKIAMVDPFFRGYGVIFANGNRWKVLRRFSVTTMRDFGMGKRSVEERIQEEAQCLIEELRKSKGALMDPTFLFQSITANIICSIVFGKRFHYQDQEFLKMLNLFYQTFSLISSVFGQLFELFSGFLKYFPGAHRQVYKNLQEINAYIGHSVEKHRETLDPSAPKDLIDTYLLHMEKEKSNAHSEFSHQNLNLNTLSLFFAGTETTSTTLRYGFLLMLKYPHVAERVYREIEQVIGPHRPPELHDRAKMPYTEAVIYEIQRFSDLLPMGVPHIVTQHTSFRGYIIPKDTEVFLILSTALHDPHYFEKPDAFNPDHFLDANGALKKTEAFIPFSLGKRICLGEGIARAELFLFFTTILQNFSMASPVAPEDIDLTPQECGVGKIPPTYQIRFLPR
Method in brief: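 Fluorescence-based enzyme activity of recombinant human CYP2B6, measured 1 h post-dose against acetonitrile vehicle baseline. Screened at a single concentration of 10 uM in duplicate before concentration-response follow-up.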

Measured: AC50

Sequence of E-selectin (Homo sapiens) (P16581 whole entry, looked up): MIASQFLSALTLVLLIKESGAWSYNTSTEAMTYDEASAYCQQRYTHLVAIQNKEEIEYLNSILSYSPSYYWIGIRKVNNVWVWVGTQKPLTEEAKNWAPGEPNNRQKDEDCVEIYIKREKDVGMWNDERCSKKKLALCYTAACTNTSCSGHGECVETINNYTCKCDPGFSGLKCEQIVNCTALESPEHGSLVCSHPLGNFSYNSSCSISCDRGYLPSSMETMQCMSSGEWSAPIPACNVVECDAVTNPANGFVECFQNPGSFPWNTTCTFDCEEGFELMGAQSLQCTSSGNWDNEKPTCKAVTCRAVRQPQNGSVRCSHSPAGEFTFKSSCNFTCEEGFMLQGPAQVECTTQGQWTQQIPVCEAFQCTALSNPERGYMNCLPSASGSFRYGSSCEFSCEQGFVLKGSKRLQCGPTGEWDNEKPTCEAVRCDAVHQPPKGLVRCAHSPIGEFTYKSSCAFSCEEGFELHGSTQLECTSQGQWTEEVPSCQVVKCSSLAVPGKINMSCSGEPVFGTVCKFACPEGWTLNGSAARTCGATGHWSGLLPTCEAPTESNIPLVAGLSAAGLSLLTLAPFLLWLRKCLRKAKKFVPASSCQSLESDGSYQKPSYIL
Sequence of Tumor necrosis factor (Homo sapiens) (P01375 whole entry, looked up): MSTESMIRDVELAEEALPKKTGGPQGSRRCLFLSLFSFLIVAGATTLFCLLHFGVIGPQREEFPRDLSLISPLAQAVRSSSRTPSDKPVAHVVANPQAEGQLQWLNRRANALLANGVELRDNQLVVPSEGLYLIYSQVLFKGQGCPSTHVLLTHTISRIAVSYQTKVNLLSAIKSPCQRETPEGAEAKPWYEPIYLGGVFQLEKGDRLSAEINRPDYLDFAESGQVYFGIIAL

CC(C)(C)c1ccc(CSc2cnn(C(C)(C)C)c(=O)c2Cl)cc1
active: [2] 9.19 µM | [5] 15.8 µM | CD38, CD38 (gene 952) 2.4 µM | CD40, CD40 (gene 958) 4.43 µM | CD69, CD69 (gene 969) 1.43 µM | [6] 1.11 µM | [7] 0.148 µM | [9] 0.0975 µM | [10] 0.453 µM | [11] 6.61 µM | [12] 13.6 µM
inactive: [1] | [3] | [4] | [8]

CON(C)C(=O)Nc1ccc(Cl)c(Cl)c1
active: [1] 6.39 µM | [2] 7.53 µM | [14] 3.72 µM
not listed: [15] | [16] | [17]
inactive: all other assays above

CCON=C(CC)C1=C(O)CC(c2c(C)cc(C)cc2C)CC1=O (centres undefined)
active: [1] 20 µM
not listed: CD69, CD69 (gene 969) | [13] | [14] | [15] | [16] | [17]
inactive: all other assays above

CCCCOC(=O)c1ccccc1C(=O)OCCCC
inactive: [1] | [2] | [3] | [4] | [5] | CD38, CD38 (gene 952) | CD40, CD40 (gene 958) | [6] | [7] | [8] | [9] | [10] | [12] | [13] | [14]
active: CD40, CD40 (gene 958) 15.4 µM | [7] 20 µM | [11] 29.2 µM and 31.4 µM | [15] 7.03 µM and 7.88 µM

CC(C)Oc1cc(-n2nc(C(C)(C)C)oc2=O)c(Cl)cc1Cl
active: [2] 32.7 µM | [4] 35.7 µM | [5] 31.7 µM | CD38, CD38 (gene 952) 28.7 µM | CD40, CD40 (gene 958) 29.3 µM | [6] 29.9 µM | [7] 30.3 µM | [8] 31.9 µM | [9] 34.4 µM | [10] 31.2 µM | [11] 31.3 µM | [12] 30.5 µM | [15] 6.42 µM
inactive: [1] | [3]

CCCC1COC(Cn2cncn2)(c2ccc(Cl)cc2Cl)O1 (centres undefined)
active: [1] 6.44 µM | [11] 20.7 µM | [13] 2.04 µM | [14] 7.82 µM | [17] 2.78 µM
not listed: [2] | CD69, CD69 (gene 969) | [15]
inactive: all other assays above

Fc1ccc(Oc2ccnc3cc(Cl)cc(Cl)c23)cc1
active: [1] 8.77 µM | [2] 18.7 µM | [3] 32.3 µM | [4] 20 µM | [5] 23.2 µM | CD38, CD38 (gene 952) 25.1 µM | [6] 28.2 µM | [7] 20.5 µM | [8] 30.6 µM | [9] 31.4 µM | [10] 15.9 µM | [11] 22.7 µM | [12] 25.5 µM | [15] 7.42 µM

COc1cnc(OC)n2nc(NS(=O)(=O)c3c(OCC(F)F)cccc3C(F)(F)F)nc12
not listed: CD69, CD69 (gene 969) | [13] | [14] | [15] | [16] | [17]
inactive: all other assays above

CC(C)C1(C)N=C(c2nc3ccccc3cc2C(=O)O)NC1=O (centres undefined)
active: [2] 2.62 µM | CD40, CD40 (gene 958) 1.33 µM
not listed: CD69, CD69 (gene 969) | [13] | [14] | [15] | [16] | [17]
inactive: all other assays above

O=C(Nc1ccccc1)Nc1ccnc(Cl)c1
active: [1] 6.08 µM | [4] 31.1 µM | [7] 14.2 µM | [10] 20 µM | [11] 33.5 µM | [14] 9.34 µM
not listed: CD69, CD69 (gene 969) | [15] | [16] | [17]
inactive: all other assays above

Oc1ccccc1-c1ccccc1
active: [1] 4.65 µM | [4] 14.8 µM | [13] 4.05 µM
not listed: CD69, CD69 (gene 969) | [14] | [15] | [16] | [17]
inactive: all other assays above

N#Cc1nn(-c2c(Cl)cc(C(F)(F)F)cc2Cl)c(N)c1S(=O)C(F)(F)F (centres undefined)
inactive: [1] | [3]
active: [2] 20 µM | [4] 5.27 µM | [5] 31.2 µM | CD38, CD38 (gene 952) 29.7 µM | CD40, CD40 (gene 958) 28.1 µM | [6] 30 µM | [7] 29.8 µM | [8] 35 µM | [9] 5.04 µM | [10] 27.8 µM | [11] 15.6 µM | [12] 34 µM
